According to the supplement of paper PMC3334620:
Whole data set: some 33,000 sequences, median “E-score (-0.5 to 0.5)” near -0.04, cut for the highest 2% near 0.36. Many of the other results were omitted from the sample, so the highest values are more common in it than they were.

target: T1, Hmlalpha2 (UniProt P0CY09); assay: PBM E-score (8-mer binding enrichment) (E-score (-0.5 to 0.5)); higher = stronger / more preferred TF binding; details: protein concentration: 200 nM; construct: GST-full length
T1 sequence: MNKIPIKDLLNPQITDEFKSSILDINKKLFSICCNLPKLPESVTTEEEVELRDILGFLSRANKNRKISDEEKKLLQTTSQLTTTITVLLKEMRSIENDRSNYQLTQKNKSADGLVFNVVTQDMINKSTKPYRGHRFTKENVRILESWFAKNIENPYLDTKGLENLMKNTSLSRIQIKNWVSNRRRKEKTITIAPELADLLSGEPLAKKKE
Outline: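 E-scores (a modified Wilcoxon-Mann-Whitney statistic) were assigned by the Universal PBM Analysis Suite to every ungapped eight-base word pooled with its reverse complement. The input came from universal all-10-mer Agilent arrays made double-stranded by primer extension and probed with GST-tagged yeast transcription factors at about 100-200 nM. Fluorescent anti-GST detected bound protein, and masliner normalised the scans.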

| Sequence | PBM E-score |
| --- | --- |
| AACATACG | 0.363 |
| GCAAGCTA | 0.0155 |
| AGGGCCAG | -0.22 |
| CCGGGCAG | -0.165 |
| AAATTACT | 0.209 |
| GATTCCAA | -0.0677 |
| ATATACAG | 0.131 |
| CTCATGTA | 0.454 |
| ACACGCCA | 0.311 |
| ATTACAGA | 0.333 |
| TTACAAAA | 0.266 |
| CGATTTTA | 0.081 |
| ACATAGGG | 0.251 |
| CCTTGTTA | 0.371 |
| ACGTCCCT | 0.163 |
| GAACACGA | 0.287 |
| CGCGTAAC | 0.342 |
| GGCGGGAC | -0.194 |
| CTTATGTC | 0.117 |
| CTGTACAA | 0.288 |
| CCTTAACA | 0.291 |
| ATGCGTTG | 0.205 |
| ATGCGAAT | -0.0339 |
| ATAGTGGC | -0.192 |
| TTGTTAAA | 0.359 |

| Sequence | PBM E-score |
| --- | --- |
| TACGTAAA | 0.41 |
| ATGAAGAC | 0.028 |
| CCTGTTAG | 0.0951 |
| TCTATACA | 0.209 |
| AAACCACC | -0.166 |
| CACGTGAA | 0.108 |
| GTGTGAGA | 0.0378 |
| CTGCACAC | 0.0406 |
| CGTGTCAG | 0.273 |
| TAAGCGCA | 0.0443 |
| ATAAACAT | 0.383 |
| ACTTGTGA | 0.148 |
| TCGTTAAA | 0.126 |
| ATGTTTTC | 0.421 |
| GTACACCA | 0.089 |
| GAAGCAAA | 0.156 |
| CGCTTACA | 0.287 |
| CGGGGCGC | -0.244 |
| CCGTAAAA | 0.12 |
| ATTATAGA | 0.0519 |
| ACTACAAT | 0.137 |
| AATCGGGG | -0.203 |
| TACATGGA | 0.429 |
| AATACACG | 0.473 |
| CGGTTACA | 0.367 |

| Sequence | PBM E-score |
| --- | --- |
| CCATGTCC | -0.00972 |
| TCATGCAA | 0.107 |
| CACACGCG | 0.264 |
| AATGTAAA | 0.434 |
| GGTAATAC | 0.173 |
| ATCACACG | 0.371 |
| AAAATTGG | -0.167 |
| CCAAAGAA | -0.0602 |
| AAACACTC | 0.109 |
| AAACGCTC | -0.144 |
| TATCTGGA | -0.16 |
| CATTTACC | 0.144 |
| ACACACAT | 0.379 |
| ACAACTCA | 0.194 |
| AGAGGTCC | -0.273 |
| AAATGCAG | -0.012 |
| AAGTGTAT | 0.194 |
| CAAGATAG | -0.0379 |
| ACGATGTC | 0.0103 |
| ACACGCTA | 0.414 |
| GAGACGAC | -0.19 |
| AATACAGG | 0.2 |
| GAAGTCTC | -0.247 |
| ACGTACAA | 0.273 |
| AATCGTGC | 0.151 |

| Sequence | PBM E-score |
| --- | --- |
| AGGGGAGG | -0.299 |
| GTCATGGA | -0.188 |
| GCACGCAC | -0.213 |
| ACGCTCCT | 0.0508 |
| AACATGCT | 0.396 |
| AATTACCA | 0.273 |
| GACACGCA | 0.301 |
| AGATTTAT | 0.0596 |
| CTCACACC | -0.254 |
| GCTGTACA | 0.154 |
| CAAACATA | 0.118 |
| ACACAGCA | 0.358 |
| ACACGGGC | 0.325 |
| AATCAACA | 0.37 |
| ATACGCAA | 0.347 |
| CACAAAGG | -0.0549 |
| CTTTACTA | 0.252 |
| CACATTGA | 0.097 |
| GCGTATAC | 0.371 |
| ACGCTACG | 0.0651 |
| ACATGTAC | 0.412 |
| GAGGCTAC | -0.193 |
| AATACCCT | -0.0975 |
| AATATTAC | 0.381 |
| AGTCTCTC | -0.306 |

| Sequence | PBM E-score |
| --- | --- |
| AGCTTAAA | -0.0456 |
| ATTGTACC | 0.0764 |
| CTGTTGAA | 0.259 |
| CCTTACAC | 0.334 |
| CTATTCGC | -0.117 |
| ACCGTGTA | 0.473 |
| GGTGTGCA | -0.155 |
| CAACCACG | 0.111 |
| AACACGAC | 0.424 |
| CATGTACG | 0.372 |
| CACCTCAC | 0.0105 |
| ATCTTCTA | -0.0325 |
| ACACGGGA | 0.371 |
| GAGCGCCA | -0.25 |
| CCATCACA | 0.00393 |
| TAACTCGA | 0.277 |
| ATTAAACA | 0.322 |
| GGTTTAAC | 0.279 |
| GATATGTA | 0.345 |
| AGCTGTTA | 0.0595 |
| AGAATACC | 0.0773 |
| GGGTATCA | -0.118 |
| TAGGAGAA | 0.122 |
| AGAACATA | 0.248 |
| GATACTCA | -0.0664 |

| Sequence | PBM E-score |
| --- | --- |
| CCTCCCCA | -0.233 |
| ATGAAACC | 0.0645 |
| ACCATGTA | 0.467 |
| CATATGTA | 0.356 |
| GCATTACC | 8e-05 |
| AGATACAA | 0.276 |
| GCATGCTA | 0.00271 |
| ATGTCAAA | 0.354 |
| CCGGTGCC | -0.378 |
| AGCGTAAG | -0.106 |
| ATAACAGG | 0.194 |
| ACTCTACC | -0.0519 |
| CACACAAA | 0.126 |
| AAACACAA | 0.322 |
| AAAACACA | 0.333 |
| CCTATTCA | -0.319 |
| ACACGAAG | 0.358 |
| GTTAAAAA | 0.369 |
| GTGTCTCA | -0.0554 |
| ATAACATG | 0.452 |
| GCTGTAAA | 0.336 |
| AATCATGT | 0.409 |
| TGATTACA | 0.445 |
| CTTCACCA | -0.283 |
| AAACAACA | 0.367 |

| Sequence | PBM E-score |
| --- | --- |
| CAGTTTGC | -0.118 |
| CAGTGTAG | 0.243 |
| AAGATCAC | -5e-05 |
| ATACTGAT | 0.126 |
| ACCAAATA | 0.191 |
| GATGTAAC | 0.215 |
| GACTGACC | -0.192 |
| GCCTAGAA | -0.187 |
| CTTATAGA | -0.154 |
| AAATGTAC | 0.236 |
| CTGTTATA | 0.29 |
| ATGTACTG | 0.351 |
| ATACACTC | 0.185 |
| CCCTCGCC | -0.357 |
| AATGATAT | 0.0696 |
| CTGTAAAC | 0.31 |
| AATACAGA | 0.204 |
| ATTGTAAG | 0.0623 |
| CCACATGG | -0.0738 |
| CCGCCAAA | -0.105 |
| AGTAACTA | 0.213 |
| CGTTGAAA | 0.0902 |
